Assay results from PubChem BioAssay (NCATS).
Inconclusive results are not listed. Entries that show only a call come without a potency. Some structures have more than one record in an assay (separate samples or runs), and their calls can disagree. The source made the active and inactive calls. Unless noted, calls come from the whole dose curve; as a rule, active = well fitted curve in the direction sought with a large enough effect; inconclusive = small, poorly fitted or top-dose-only effect, or another doubt; inactive = no such curve, though single readings can be large; an effect the other way counts as inactive or inconclusive.

Tests used:
[1] = biological target: Thioredoxin reductase 1, cytoplasmic (Rattus norvegicus) (UniProt O89049); assay: qHTS Assay for Substrates of Mammalian Selenoprotein Thioredoxin Reductase 1 (TrxR1) (AID 488772);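 note: NADPH fluorescence in the first read after selenite addition and not the 8 min delta; series mostly up to about 57 µM; a drop in NADPH fluorescence below the no-compound background marks a TrxR1 substrate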
How it was run: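 Quantitative HTS in Tris-HCl buffer at pH 7.5 with EDTA and Tween-20, using rat TrxR1, 400 uM NADPH and 400 uM selenite (final). A fall in initial NADPH fluorescence relative to background marked substrate behaviour.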

[2] = biological target: Thioredoxin reductase 1, cytoplasmic (Rattus norvegicus) (UniProt O89049); assay: qHTS Assay for Inhibitors of Mammalian Selenoprotein Thioredoxin Reductase 1 (TrxR1) (AID 488773); settings: Potency: inhibition;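 note: drop in NADPH fluorescence over an 8 min run after selenite addition; series mostly up to about 57 µM; nearly all actives have a fitted effect of over 40% in size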
How it was run: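 Steps: enzyme (90 nM) plus NADPH (400 uM final), 5 min at ~22 deg C; compound added, 15 min; selenite (400 uM final) added; fluorescence followed for 8 min. Concentration-response curves derived from the normalized delta values.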

[3] = biological target: Flap endonuclease 1 (Homo sapiens) (UniProt P39748); assay: qHTS Validation Assay for the Inhibitors of Human Flap endonuclease 1 (FEN1) (AID 488816); note: potency is the fitted concentration of half-maximal effect
How it was run: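 FEN1, dispensed as a 10 nM reagent, was preincubated with pin-transferred compounds for 15 min at room temperature before substrate was added (50 nM final). Plates were read at 0 and 15 min, and a four-parameter Hill equation was fitted to the concentration-response data.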

[4] = biological target: M-phase phosphoprotein 8 (Homo sapiens) (UniProt Q99549); assay: qHTS Validation Assay for Inhibitors for MPP8 Chromodomain Interactions with Methylated Histone Tails (AID 488949); note: nearly all actives have a fitted effect of over 55% in size; note: potency is the fitted concentration of half-maximal effect
How it was run: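 50 nM MPP8 + 50 nM b-H3K9me3 peptide, PBS pH 7.4/0.01% Tween-20, 30 min RT; + cpd 30 min RT; + AlphaScreen donor/Ni-chelate acceptor beads 10 ug/mL final, 30 min dark; luminescence read.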

[5] = biological target: Chromobox protein homolog 1 (Homo sapiens) (UniProt P83916); assay: qHTS Validation Assay for Inhibitors of HP1-beta Chromodomain Interactions with Methylated Histone Tails (AID 488953); note: nearly all actives have a fitted effect of over 50% in size; note: potency is the fitted concentration of half-maximal effect
How it was run: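 HP1-beta (50 nM) was preincubated 30 min at room temperature with biotinylated H3(1-18)K9me3 peptide (50 nM) in PBS pH 7.4, 0.01% Tween-20, then with compounds 30 min. AlphaScreen signal was read after streptavidin donor/nickel chelate acceptor beads (10 ug/mL final).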

[6] = biological target: Methanococcus maripaludis chaperonin (MmCpn) (UniProt Q6LX38); assay: High-Throughput Screening for Modulators of Cytosolic Chaperonin Activity: MmCpn Primary Screen (AID 488978);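 note: 50 nM MmCpn enzyme hydrolysing 30 µM ATP at 37 °C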
How it was run: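 Steps: chaperonin 50 nM final; add compound, 5 min RT; start with ATP, 30 uM final; hold 10 min at 37C; add ADP Transcreener HTRF reagent, 5 min; read ex 320, em 590 and 665 nm.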

[7] = biological target: Transient receptor potential cation channel subfamily V member 1 (Homo sapiens) (UniProt Q8NER1); assay: HTS Assay for Compounds that Act as Enhancers of the Vanilloid Receptor 1 (AID 488979)
How it was run: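 TRPV1-expressing cells loaded with Fluo-8 calcium dye; compounds added and calcium influx read kinetically for 3 min (agonist phase), then capsaicin at EC20 added and read 2 min more for enhancement. Fluorescence ex 480/em 520 nm.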

[8] = biological target: D(1A) dopamine receptor (Homo sapiens) (UniProt P21728); assay: HTS Assay for Allosteric Agonists of the Human D1 Dopamine Receptor: Primary Screen for Agonists (AID 488981)
How it was run: (§1)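 Tetracycline-induced HEK293 T-REx cells force-coupled to calcium signalling were incubated overnight at 30 C and dye-loaded at room temperature. Calcium flux over 180 s after compound addition flagged agonists; a further 180 s read after EC20 dopamine flagged potentiators.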

[9] = biological target: D(1A) dopamine receptor (Homo sapiens) (UniProt P21728); assay: HTS Assay for Allosteric Agonists of the Human D1 Dopamine Receptor: Primary Screen for Potentiators (AID 488982)
How it was run: as §1

[10] = biological target: D(1A) dopamine receptor (Homo sapiens) (UniProt P21728); assay: HTS Assay for Allosteric Agonists of the Human D1 Dopamine Receptor: Primary Screen for Antagonists (AID 488983);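 note: calcium flux response to an EC80 dopamine challenge measured with no-wash dye; nearly all actives have a fitted effect of over 65% in size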; note: potency is the fitted concentration of half-maximal effect
How it was run: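 Tetracycline-induced HEK293 T-REx cells expressing force-coupled D1 were plated overnight at 30 C, dye-loaded for calcium, and read kinetically. Compounds were pinned in, then an EC80 dopamine challenge followed after 180 s to reveal antagonism.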

[11] = Validation screen for small molecules that induce genotoxicity in human embryonic kidney (HEK293T) cells expressing luciferase-tagged ELG1 (AID 493106)
How it was run: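 HEK293T cells expressing luciferase-tagged ELG1 were exposed to compound or DMSO vehicle for 16 hr at 37 °C, 5% CO2. Genotoxic stress raises ELG1 levels, so increased luciferase signal after ONE-Glo addition and 30 min at room temperature marks hits.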

[12] = biological target: Thyrotropin-releasing hormone receptor (Homo sapiens) (UniProt P34981); assay: qHTS for Small Molecule Agonists and Allosteric Enhancers of Human TRH Receptor: Validation Screen for Agonists (AID 493127;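 active = calcium activation more than 3 SD above the typical response in the agonist read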;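 note: intracellular calcium rise by fluo-8 fluorescence before TRH EC20 addition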); settings: TRH receptor agonist cell assay; at 2 µM; stronger effect = higher value
How it was run: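 TRHR-expressing cells were plated overnight in serum-containing medium, then loaded with fluo-8 calcium dye at room temperature for 30 min–1.5 h. After a 10 s baseline, compound was pin-transferred and calcium fluorescence (ex 480/em 530) read kinetically for agonist response.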

[13] = qHTS for Inhibitors of Cell Surface uPA Generation: Validation Assay (AID 493164);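 note: RAW 264.7 macrophage cells exposed to compound for 18 h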
How it was run: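 RAW 264.7, 4000 cells/well, o/n plating; cpd 7-pt 1:5 dilution 2.45 nM–38.3 uM final; 18 h, 37 C/5% CO2; ATP-Lite, 5 s luminescence exposure.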

[14] = biological target: Galactokinase (Homo sapiens) (UniProt P51570); assay: qHTS Validation Assay for Inhibitors of Human Galactokinase (GALK) (AID 493189)
How it was run: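 5 nM GALK / 100 uM galactose / 35 uM ATP, 20 mM HEPES pH8.0, 5 mM MgCl2, 60 mM NaCl, 1 mM DTT, 0.01% BSA (final). RT 1 h; Kinase-Glo Plus luminescence.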

[15] = Validation screen for small molecules that induce DNA re-replication in SW480 colon adenocarcinoma cells (AID 504364)
How it was run: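 SW480 cells seeded at 250 per well were exposed to compound or DMSO for 48 hr at 37 C, 5% CO2, then stained with Hoechst for 40 min. DNA content per nucleus was imaged (405 nm ex, 500-530 nm em).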

[16] = biological target: ATP-dependent 6-phosphofructokinase (Trypanosoma brucei brucei) (UniProt O15648); assay: qHTS Assay to Find Inhibitors of T. brucei phosphofructokinase: hit validation (AID 492961);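 note: luminescence reports ADP formed as PFK phosphorylates fructose-6-phosphate with ATP; series mostly up to about 51 µM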
How it was run: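 Percent activity derived from corrected luminescence, normalized between 0x and 1x enzyme controls, then fitted to concentration-response curves. Conditions: 1.25 nM PFK, 0.1 mM ATP, 0.5 mM F6P, 45 min RT.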

[17] = Nrf2 qHTS screen for inhibitors: Validation (AID 493153; active = well fitted inhibition curve with a large enough effect in the main read-out, with a control signal flat, not every such curve was filed as active; note: potency is the fitted concentration of half-maximal effect); settings: Potency: luciferase luminescence; viability change: measured here: cytotoxicity max response
How it was run: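 A549 cells carrying an ARE-driven firefly luciferase reporter, in 5% FBS OPTI-MEM, were treated with compounds in concentration-response for 18-24 h at 37°C. Viability was read by CellTiter-Fluor fluorescence, then Nrf2 activity by luciferase luminescence.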

[18] = biological target: Thyrotropin receptor (Homo sapiens) (UniProt P16473); assay: qHTS Assay for Antagonists of the Thyroid Stimulating Hormone Receptor (AID 488980); note: series mostly up to about 58 µM
How it was run: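 Readout is cAMP by HTRF competition between cellular cAMP and cAMP-d2 for a cryptate-labelled antibody. Antagonism was assessed in TSHR-transfected HEK293 cells stimulated with 4 nM TSH (EC80, final) in the presence of RO 20-1724.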

[19] = biological target: ATPase family AAA domain-containing protein 5 (Homo sapiens) (UniProt Q96QE3); assay: Validation screen for small molecules that inhibit ELG1-dependent DNA repair in human embryonic kidney (HEK293T) cells expressing luciferase-tagged ELG1 (AID 493107);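 note: cells co-treated with the DNA-damaging agent 5-fluorouridine alongside compound; series mostly up to about 46 µM; inhibitors lower the ELG1-luciferase luminescence signal; nearly all actives have a fitted effect of over 70% in size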
How it was run: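 HEK293T cells expressing luciferase-tagged ELG1 were co-treated with 5-fluorouridine and compound or DMSO for 16 hr at 37 °C, 5% CO2. Luciferase activity was then read with ONE-Glo after 30 min at room temperature; suppressed signal indicates blocked ELG1 function.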

Sequence of Thyrotropin-releasing hormone receptor (Homo sapiens) (P34981 whole entry, looked up): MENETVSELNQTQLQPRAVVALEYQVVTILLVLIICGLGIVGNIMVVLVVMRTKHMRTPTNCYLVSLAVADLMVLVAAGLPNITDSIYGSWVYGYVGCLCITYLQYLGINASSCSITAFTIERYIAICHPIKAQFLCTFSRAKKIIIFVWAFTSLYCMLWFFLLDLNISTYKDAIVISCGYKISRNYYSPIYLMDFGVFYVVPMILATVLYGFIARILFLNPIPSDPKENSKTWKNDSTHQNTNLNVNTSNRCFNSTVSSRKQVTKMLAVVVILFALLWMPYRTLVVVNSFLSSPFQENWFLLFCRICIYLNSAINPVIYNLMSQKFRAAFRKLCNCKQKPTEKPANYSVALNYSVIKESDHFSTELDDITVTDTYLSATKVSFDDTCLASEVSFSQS
Sequence of Transient receptor potential cation channel subfamily V member 1 (Homo sapiens) (Q8NER1 whole entry, looked up): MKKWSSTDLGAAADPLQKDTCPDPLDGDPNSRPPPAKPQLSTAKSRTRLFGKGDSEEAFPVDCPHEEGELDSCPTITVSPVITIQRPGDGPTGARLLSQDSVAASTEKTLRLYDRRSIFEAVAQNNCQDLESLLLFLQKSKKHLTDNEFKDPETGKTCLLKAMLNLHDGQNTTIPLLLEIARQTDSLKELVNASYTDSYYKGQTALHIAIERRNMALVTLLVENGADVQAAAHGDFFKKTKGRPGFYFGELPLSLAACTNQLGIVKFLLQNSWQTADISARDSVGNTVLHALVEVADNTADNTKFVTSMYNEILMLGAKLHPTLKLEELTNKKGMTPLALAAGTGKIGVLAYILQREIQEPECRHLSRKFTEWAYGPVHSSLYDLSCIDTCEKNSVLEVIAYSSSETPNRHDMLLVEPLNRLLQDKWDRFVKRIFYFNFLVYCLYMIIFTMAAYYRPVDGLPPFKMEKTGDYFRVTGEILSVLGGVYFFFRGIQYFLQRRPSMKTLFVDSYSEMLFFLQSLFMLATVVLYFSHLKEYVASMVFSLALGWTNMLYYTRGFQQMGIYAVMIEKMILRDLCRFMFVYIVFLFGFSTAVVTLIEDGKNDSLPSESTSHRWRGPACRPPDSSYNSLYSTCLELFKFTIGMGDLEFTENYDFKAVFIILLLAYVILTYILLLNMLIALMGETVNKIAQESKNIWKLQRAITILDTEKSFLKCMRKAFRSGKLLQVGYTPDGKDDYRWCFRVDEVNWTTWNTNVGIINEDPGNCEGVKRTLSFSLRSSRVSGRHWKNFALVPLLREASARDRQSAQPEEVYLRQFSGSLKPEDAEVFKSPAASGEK
Sequence of Methanococcus maripaludis chaperonin (MmCpn) (Q6LX38 1-543): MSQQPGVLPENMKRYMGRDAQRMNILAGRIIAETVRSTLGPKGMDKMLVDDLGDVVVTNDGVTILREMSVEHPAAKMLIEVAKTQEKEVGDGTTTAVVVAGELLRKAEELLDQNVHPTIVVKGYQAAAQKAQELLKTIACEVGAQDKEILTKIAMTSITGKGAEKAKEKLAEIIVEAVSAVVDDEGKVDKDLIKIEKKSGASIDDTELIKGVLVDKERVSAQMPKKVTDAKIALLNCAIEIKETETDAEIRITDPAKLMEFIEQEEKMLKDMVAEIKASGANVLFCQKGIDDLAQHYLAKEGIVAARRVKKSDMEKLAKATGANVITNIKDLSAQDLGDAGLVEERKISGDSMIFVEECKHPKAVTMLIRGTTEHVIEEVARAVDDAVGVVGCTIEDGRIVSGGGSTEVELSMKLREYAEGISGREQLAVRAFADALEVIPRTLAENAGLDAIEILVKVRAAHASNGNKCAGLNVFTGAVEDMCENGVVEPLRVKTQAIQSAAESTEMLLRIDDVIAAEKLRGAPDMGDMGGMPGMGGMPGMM
Sequence of Flap endonuclease 1 (Homo sapiens) (P39748 whole entry, looked up): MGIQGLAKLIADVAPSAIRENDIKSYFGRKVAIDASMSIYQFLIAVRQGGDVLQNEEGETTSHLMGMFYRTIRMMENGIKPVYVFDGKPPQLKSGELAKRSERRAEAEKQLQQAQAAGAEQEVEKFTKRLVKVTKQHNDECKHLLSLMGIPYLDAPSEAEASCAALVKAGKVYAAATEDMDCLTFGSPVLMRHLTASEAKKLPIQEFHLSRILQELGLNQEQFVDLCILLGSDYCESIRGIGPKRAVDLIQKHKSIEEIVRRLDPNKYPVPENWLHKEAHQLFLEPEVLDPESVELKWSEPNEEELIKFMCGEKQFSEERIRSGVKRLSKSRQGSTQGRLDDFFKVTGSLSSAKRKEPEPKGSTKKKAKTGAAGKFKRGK
Sequence of Chromobox protein homolog 1 (Homo sapiens) (P83916 whole entry, looked up): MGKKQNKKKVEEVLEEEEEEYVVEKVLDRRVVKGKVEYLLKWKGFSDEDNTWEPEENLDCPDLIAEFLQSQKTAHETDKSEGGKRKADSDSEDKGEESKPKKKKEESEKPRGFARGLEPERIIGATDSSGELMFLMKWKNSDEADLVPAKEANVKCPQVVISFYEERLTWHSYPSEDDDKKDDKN
Sequence of Thioredoxin reductase 1, cytoplasmic (Rattus norvegicus) (O89049 whole entry, looked up): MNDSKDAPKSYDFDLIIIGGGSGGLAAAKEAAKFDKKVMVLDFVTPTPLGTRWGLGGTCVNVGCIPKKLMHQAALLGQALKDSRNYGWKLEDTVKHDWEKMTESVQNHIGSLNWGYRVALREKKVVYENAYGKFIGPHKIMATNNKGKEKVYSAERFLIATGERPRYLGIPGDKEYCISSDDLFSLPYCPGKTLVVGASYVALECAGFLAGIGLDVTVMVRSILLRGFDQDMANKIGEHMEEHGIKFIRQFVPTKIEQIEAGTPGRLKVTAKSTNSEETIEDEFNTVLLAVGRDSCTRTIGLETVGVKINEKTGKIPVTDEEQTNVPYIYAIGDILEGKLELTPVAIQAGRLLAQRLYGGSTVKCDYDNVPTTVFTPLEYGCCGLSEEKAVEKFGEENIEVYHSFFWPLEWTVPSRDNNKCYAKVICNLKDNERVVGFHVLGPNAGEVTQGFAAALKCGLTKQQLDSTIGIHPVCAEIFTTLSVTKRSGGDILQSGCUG
Sequence of ATPase family AAA domain-containing protein 5 (Homo sapiens) (Q96QE3 whole entry, looked up, the tested form may be a part): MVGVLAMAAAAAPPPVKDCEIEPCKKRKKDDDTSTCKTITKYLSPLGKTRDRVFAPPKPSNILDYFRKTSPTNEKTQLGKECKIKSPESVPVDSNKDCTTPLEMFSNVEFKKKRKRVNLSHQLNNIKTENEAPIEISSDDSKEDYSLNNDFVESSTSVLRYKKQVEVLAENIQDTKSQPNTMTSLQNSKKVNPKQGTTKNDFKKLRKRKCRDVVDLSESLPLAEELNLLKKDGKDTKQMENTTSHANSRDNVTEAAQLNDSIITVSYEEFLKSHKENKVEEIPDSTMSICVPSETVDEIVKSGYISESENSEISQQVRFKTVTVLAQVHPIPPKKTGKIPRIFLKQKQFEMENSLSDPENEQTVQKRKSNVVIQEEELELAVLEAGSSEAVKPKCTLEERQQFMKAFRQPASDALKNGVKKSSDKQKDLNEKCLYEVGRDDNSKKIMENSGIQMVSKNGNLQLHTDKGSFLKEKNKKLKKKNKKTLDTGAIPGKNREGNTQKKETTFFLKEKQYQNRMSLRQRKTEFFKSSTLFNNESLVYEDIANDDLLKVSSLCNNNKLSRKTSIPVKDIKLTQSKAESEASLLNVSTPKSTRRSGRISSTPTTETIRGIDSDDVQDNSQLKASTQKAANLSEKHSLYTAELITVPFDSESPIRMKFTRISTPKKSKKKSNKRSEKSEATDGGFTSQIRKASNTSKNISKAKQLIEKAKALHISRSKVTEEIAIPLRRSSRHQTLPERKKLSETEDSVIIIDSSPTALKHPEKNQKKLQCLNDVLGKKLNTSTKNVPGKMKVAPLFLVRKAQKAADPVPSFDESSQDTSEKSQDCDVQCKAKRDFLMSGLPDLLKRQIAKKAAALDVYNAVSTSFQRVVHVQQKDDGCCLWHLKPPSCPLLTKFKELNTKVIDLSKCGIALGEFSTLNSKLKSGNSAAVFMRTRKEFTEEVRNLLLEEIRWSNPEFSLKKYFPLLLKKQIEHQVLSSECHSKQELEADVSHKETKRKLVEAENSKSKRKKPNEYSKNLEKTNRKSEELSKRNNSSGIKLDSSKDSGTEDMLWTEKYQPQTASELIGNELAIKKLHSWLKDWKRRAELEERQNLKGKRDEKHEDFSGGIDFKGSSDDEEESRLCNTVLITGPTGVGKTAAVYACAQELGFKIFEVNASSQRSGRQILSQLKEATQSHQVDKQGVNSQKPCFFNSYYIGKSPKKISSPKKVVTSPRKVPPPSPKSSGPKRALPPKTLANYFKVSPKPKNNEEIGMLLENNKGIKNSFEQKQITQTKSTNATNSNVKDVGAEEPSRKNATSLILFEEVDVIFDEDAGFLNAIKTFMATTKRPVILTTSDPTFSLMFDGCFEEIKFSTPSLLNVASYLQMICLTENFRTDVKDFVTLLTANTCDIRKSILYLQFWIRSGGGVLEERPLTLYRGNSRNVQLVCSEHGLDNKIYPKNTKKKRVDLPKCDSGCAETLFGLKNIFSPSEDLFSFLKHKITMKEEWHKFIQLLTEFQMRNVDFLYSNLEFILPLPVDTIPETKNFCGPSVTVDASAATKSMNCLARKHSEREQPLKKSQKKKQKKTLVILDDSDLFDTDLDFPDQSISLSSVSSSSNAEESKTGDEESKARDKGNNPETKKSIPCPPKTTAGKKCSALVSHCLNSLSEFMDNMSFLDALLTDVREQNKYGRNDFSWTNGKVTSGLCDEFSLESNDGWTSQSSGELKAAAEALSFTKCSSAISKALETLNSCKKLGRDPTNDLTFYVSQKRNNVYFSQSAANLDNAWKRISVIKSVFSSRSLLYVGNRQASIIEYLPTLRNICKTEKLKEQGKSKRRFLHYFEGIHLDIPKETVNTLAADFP

Compound	outcome [1]	Potency [2]	Potency [3]	Potency [4]	Potency [5]	outcome [6]	outcome [7]	Potency [8]	Potency [9]	Potency [10]	Potency [11]	activation [12]	outcome [13]	Potency [14]	Potency [15]	Potency [16]	Potency [17]	viability change [17] [%]	outcome [18]	Potency [19]
O=C(C1CCCCC1)N1CC(=O)N2CCc3ccccc3C2C1 (configuration not stated)	inactive	inactive	inactive	inactive	inactive	inactive	inactive	inactive	inactive	inactive	inactive	0.312% (inactive)	inactive	inactive	inactive					
O=C1N(c2ccccc2)c2ccccc2C1(Cc1ccncc1)Cc1ccncc1	inactive	inactive	inactive	inactive	inactive	inactive	inactive	inactive	inactive	inactive	inactive	1.31% (inactive)	inactive	inactive	inactive	inactive	inactive	10.1		
CCC1(C)CC(=O)NC1=O (configuration not stated)	inactive	inactive	inactive	inactive	inactive	inactive	inactive	inactive	inactive	inactive	inactive	1.44% (inactive)	inactive	inactive	inactive		inactive	4.35		
CN(C)CCC=C1c2ccccc2C=Cc2ccccc21	inactive	inactive	inactive	inactive	inactive	inactive		inactive	inactive	1 µM (active)	inactive	1.69% (inactive)	inactive	inactive	inactive	inactive	inactive	1.79	inactive	inactive
O=C(c1ccc(OCCN2CCCCC2)cc1)c1c(-c2ccc(O)cc2)sc2cc(O)ccc12	inactive	inactive	inactive	20 µM (active)	31.6 µM (active)	inactive		inactive		inactive	inactive		inactive	inactive	inactive					
Fc1ccc([C@@H]2CCNC[C@H]2COc2ccc3c(c2)OCO3)cc1	inactive	inactive	inactive	35.5 µM (active)		inactive			inactive	inactive	inactive	7.94% (inactive)	inactive	inactive	inactive		inactive	10.5	inactive	
Clc1ccc2c(c1)C(N1CCNCC1)=Nc1ccccc1O2	inactive	inactive	inactive	inactive		inactive			inactive		inactive	4.19% (inactive)	inactive	inactive	inactive				inactive	inactive
Cn1c(=O)c2c(ncn2C)n(C)c1=O	inactive	inactive		inactive	inactive	inactive	inactive	inactive	inactive	inactive	inactive		inactive		inactive		inactive	-2.67		
Cn1ccc2cc3c(cc21)CCN3C(=O)Nc1cccnc1	inactive	inactive		39.8 µM (active) and inactive	39.8 µM (active)	inactive	inactive	inactive	inactive			0.875% (inactive)	inactive	inactive	inactive		inactive	-2.16	inactive	
CC12CC3CC(C)(C1)CC(N)(C3)C2	inactive	inactive		inactive	inactive	inactive		inactive	inactive	inactive	inactive		inactive	inactive	inactive		inactive	-3.89	inactive	inactive
CN(C)CCOC(c1ccccc1)c1ccccc1	inactive	inactive	inactive		inactive	inactive	inactive	inactive	inactive	inactive	inactive	-3.31% (inactive)	inactive	inactive	inactive		inactive	2.71	inactive	
CN1CCC(=C2c3ccccc3CC(=O)c3sccc32)CC1	inactive	inactive	inactive	inactive		inactive	inactive	inactive	inactive	2 µM (active)	inactive		inactive	inactive	inactive		inactive	-3.17	inactive	inactive
CN(Cc1cnc2nc(N)nc(N)c2n1)c1ccc(C(=O)N[C@@H](CCC(=O)O)C(=O)O)cc1	inactive	inactive	inactive	79.4 µM (active) and inactive		inactive	inactive	inactive	inactive	inactive	inactive		inactive	inactive	inactive	inactive	0.58 µM (active)	-0.856	inactive	inactive
CC(C)Cc1ccc(C(C)C(=O)O)cc1 (configuration not stated)	inactive	inactive		inactive	inactive	inactive		inactive	inactive	inactive	inactive	0.375% (inactive)	inactive		inactive		inactive	7.62	inactive	
C[C@H]1c2cccc(O)c2C(O)=C2C(=O)[C@]3(O)C(O)=C(C(N)=O)C(=O)[C@@H](N(C)C)[C@@H]3[C@@H](O)[C@@H]21	inactive	inactive	23.8 µM (active)	inactive		inactive		inactive		inactive	inactive		inactive							
Cc1cc(C(C)(C)C)c(O)c(C)c1CC1=NCCN1	inactive	inactive	inactive	inactive	inactive		inactive	inactive	inactive	inactive	inactive	1.19% (inactive)	inactive	inactive	inactive		inactive	1.24	inactive	
